Measurements from PubChem BioAssay (NCI).
Where “and” joins values, the source holds several entries; their conditions need not be identical. Equal entries are not always repeated. Compounds without any hit were thinned out: in the full panel of roughly 83,000, 20% have a hit.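 How to read the values: 0–100, growth inhibition (40 = 60% inhibited); 0, no net growth; -100 to 0, cell death (-40 = 40% of starting cells died; -100 = all dead).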 Calls of active or inactive are those of the source. How the source made its calls: active means growth percent below 10; inactive means the rest.

How the values were obtained:
Assay in all cases: NCI-60 one-dose screen, 48 h (100 = growth as untreated, 0 = no growth, -100 = all killed)
Conditions in all cases: 10 µM unless noted
HCT-15 colon = test system: HCT-15 colon
SNB-75 CNS = test system: SNB-75 CNS
SNB-19 CNS = test system: SNB-19 CNS
U251 CNS = test system: U251 CNS
PC-3 prostate = test system: PC-3 prostate
SK-MEL-5 melanoma = test system: SK-MEL-5 melanoma
UACC-62 melanoma = test system: UACC-62 melanoma
LOX IMVI melanoma = test system: LOX IMVI melanoma
SK-MEL-28 melanoma = test system: SK-MEL-28 melanoma

COc1ccc(CSc2nc3cc(OC)c(OC)cc3c(=O)n2-c2ccc(Cl)cc2)cc1
growth (HCT-15 colon): 98.6% (inactive)
growth (SNB-75 CNS): 92.9% (inactive)
growth (SNB-19 CNS): 99.8% (inactive)
growth (U251 CNS): 94.2% (inactive)
growth (PC-3 prostate): 82% (inactive)
growth (SK-MEL-5 melanoma): 95.4% (inactive)
growth (UACC-62 melanoma): 99.4% (inactive)
growth (LOX IMVI melanoma): 98% (inactive)
growth (SK-MEL-28 melanoma): 107% (inactive)

COc1ccc(Nc2nc(NCCNc3ccnc4cc(Cl)ccc34)nc(N3CCOCC3)n2)cc1
growth (HCT-15 colon): 15.1% (inactive)
growth (SNB-75 CNS): 38.4% (inactive)
growth (SNB-19 CNS): 78% (inactive)
growth (U251 CNS): 48.2% (inactive)
growth (PC-3 prostate): 43.8% (inactive)
growth (SK-MEL-5 melanoma): 48.7% (inactive)
growth (UACC-62 melanoma): 74.2% (inactive)
growth (LOX IMVI melanoma): 40.2% (inactive)
growth (SK-MEL-28 melanoma): -80.7% (active)

COc1cc(-c2nc(Nc3nc4ccccc4[nH]3)nc(N)c2C#N)cc(OC)c1OC
growth (HCT-15 colon): 59.1% (inactive)
growth (SNB-75 CNS): 29.2% (inactive)
growth (SNB-19 CNS): 69.2% (inactive)
growth (U251 CNS): 56.8% (inactive)
growth (PC-3 prostate): 44.7% (inactive)
growth (UACC-62 melanoma): 44.5% (inactive)
growth (LOX IMVI melanoma): 69.5% (inactive)
growth (SK-MEL-28 melanoma): 72% (inactive)

O=C1NC(=O)C(CSc2ccccc2)(c2ccccc2)N1 (stereo not drawn)
growth (HCT-15 colon): 119% (inactive)
growth (SNB-75 CNS): 83.9% (inactive)
growth (SNB-19 CNS): 113% (inactive)
growth (U251 CNS): 96.7% (inactive)
growth (PC-3 prostate): 88.9% (inactive)
growth (SK-MEL-5 melanoma): 92.6% (inactive)
growth (UACC-62 melanoma): 101% (inactive)
growth (LOX IMVI melanoma): 89.6% (inactive)
growth (SK-MEL-28 melanoma): 112% (inactive)

FC(F)(F)c1cc(CNc2ncc(Br)c(Cl)n2)cc(C(F)(F)F)c1
growth (HCT-15 colon): 97.7% (inactive)
growth (SNB-75 CNS): 95.4% (inactive)
growth (SNB-19 CNS): 112% (inactive)
growth (PC-3 prostate): 92.2% (inactive)
growth (SK-MEL-5 melanoma): 97.3% (inactive)
growth (UACC-62 melanoma): 103% (inactive)
growth (LOX IMVI melanoma): 90.5% (inactive)
growth (SK-MEL-28 melanoma): 102% (inactive)

COc1ncnc2c1ncn2C/C(Br)=C(\Br)CCl
growth (HCT-15 colon): 31.6% (inactive)
growth (SNB-75 CNS): 46.6% (inactive)
growth (SNB-19 CNS): 89.9% (inactive)
growth (U251 CNS): -71.8% (active)
growth (PC-3 prostate): 46.4% (inactive)
growth (SK-MEL-5 melanoma): 53.7% (inactive)
growth (UACC-62 melanoma): 57.3% (inactive)
growth (LOX IMVI melanoma): -87.2% (active)
growth (SK-MEL-28 melanoma): 77.4% (inactive)

CC(=O)c1cc(C)c(OC(=O)c2ccccc2)c(C)c1
growth (HCT-15 colon): 92.2% (inactive)
growth (SNB-75 CNS): 82.6% (inactive)
growth (SNB-19 CNS): 103% (inactive)
growth (PC-3 prostate): 89.9% (inactive)
growth (SK-MEL-5 melanoma): 88.9% (inactive)
growth (UACC-62 melanoma): 90.7% (inactive)
growth (LOX IMVI melanoma): 90.2% (inactive)
growth (SK-MEL-28 melanoma): 117% (inactive)

COc1c(O)c2c3c(c1OC)-c1ccccc1CC3N(S(=O)(=O)c1ccc(C)cc1)CC2 (stereo not drawn)
growth (HCT-15 colon): 37.3% (inactive)
growth (SNB-75 CNS): 22.8% (inactive)
growth (SNB-19 CNS): 61.6% (inactive)
growth (U251 CNS): 22.5% (inactive)
growth (PC-3 prostate): 48.5% (inactive)
growth (SK-MEL-5 melanoma): 21.8% (inactive)
growth (UACC-62 melanoma): 58% (inactive)
growth (LOX IMVI melanoma): 51.7% (inactive)
growth (SK-MEL-28 melanoma): 53.2% (inactive)

Cc1cc(Cl)c2c(Cl)ccc(Cl)c2n1
growth (HCT-15 colon): 95.4% (inactive)
growth (SNB-75 CNS): 95.5% (inactive)
growth (SNB-19 CNS): 107% (inactive)
growth (PC-3 prostate): 96.3% (inactive)
growth (SK-MEL-5 melanoma): 102% (inactive)
growth (UACC-62 melanoma): 105% (inactive)
growth (LOX IMVI melanoma): 103% (inactive)
growth (SK-MEL-28 melanoma): 113% (inactive)

O=C(NCc1cccnc1)c1ccc([N+](=O)[O-])o1
growth (HCT-15 colon): -68.1% (active)
growth (SNB-75 CNS): -3.32% (active)
growth (SNB-19 CNS): 16.8% (inactive)
growth (U251 CNS): 4.88% (active)
growth (PC-3 prostate): 24.5% (inactive)
growth (SK-MEL-5 melanoma): 4.47% (active)
growth (UACC-62 melanoma): -67.9% (active)
growth (LOX IMVI melanoma): -77.9% (active)
growth (SK-MEL-28 melanoma): 17% (inactive)

O=C(Nc1ccc(Cl)c(Cl)c1)NC(CO)(CO)CO
growth (HCT-15 colon): 94.9% (inactive)
growth (SNB-75 CNS): 79.3% (inactive)
growth (SNB-19 CNS): 101% (inactive)
growth (PC-3 prostate): 86.3% (inactive)
growth (SK-MEL-5 melanoma): 99.3% (inactive)
growth (UACC-62 melanoma): 113% (inactive)
growth (LOX IMVI melanoma): 95.2% (inactive)
growth (SK-MEL-28 melanoma): 107% (inactive)

CN(C)C(=S)SCN1C(=O)c2ccc([N+](=O)[O-])cc2S1(=O)=O
growth (HCT-15 colon): 95.2% (inactive)
growth (SNB-75 CNS): 99.9% (inactive)
growth (SNB-19 CNS): 94.3% (inactive)
growth (U251 CNS): 93.5% (inactive)
growth (SK-MEL-5 melanoma): 101% (inactive)
growth (UACC-62 melanoma): 92.2% (inactive)
growth (LOX IMVI melanoma): 92.9% (inactive)
growth (SK-MEL-28 melanoma): 109% (inactive)

Brc1ccccc1Nc1ccc2nnc(-c3ccncc3)n2n1
growth (HCT-15 colon): 80.6% (inactive)
growth (SNB-75 CNS): 93.9% (inactive)
growth (SNB-19 CNS): 100% (inactive)
growth (U251 CNS): 102% (inactive)
growth (PC-3 prostate): 102% (inactive)
growth (SK-MEL-5 melanoma): 104% (inactive)
growth (UACC-62 melanoma): 108% (inactive)
growth (LOX IMVI melanoma): 92.5% (inactive)
growth (SK-MEL-28 melanoma): 99% (inactive)

Cc1ccc(/C=N/Nc2cc(C)c3ccccc3n2)s1
growth (UACC-62 melanoma): -69.9% [100 µM] (active) and -49% [100 µM] (active)

CN(C)CCNc1ccc(NCC[N+](C)(C)Cc2ccc([N+](=O)[O-])cc2)c2c1C(=O)c1ccccc1C2=O
growth (UACC-62 melanoma): 37.1% [25 µM] (inactive) and 1.14% [25 µM] (active)

CC(O)c1cc2c(s1)C(=O)c1c(C(C)O)csc1C2=O (stereo not drawn)
growth (UACC-62 melanoma): -61.9% [100 µM] (active) and -94.6% [100 µM] (active)

Cc1cc[n+](CCc2ccccc2)cc1
growth (SK-MEL-5 melanoma): 92.7% (inactive)

COc1cc([N+](=O)[O-])c(OC)c2c(Nc3ccc(S(=O)(=O)O)c4cc(S(=O)(=O)O)cc(S(=O)(=O)O)c34)cc(C)nc12
growth (UACC-62 melanoma): -91% [100 µM] (active) and -100% [100 µM] (active)

N#Cc1c(=N)cc2c3ccccc3oc3c(C#N)c(N)[nH]c1c32
growth (UACC-62 melanoma): 74.6% [100 µM] (inactive) and 13.9% [100 µM] (inactive)

CC(C)(C)c1cc(C2COC(=O)COCC(=O)OCCOCCOCCO2)cc(C(C)(C)C)c1O (stereo not drawn)
growth (UACC-62 melanoma): -51.5% [100 µM] (active) and -100% [100 µM] (active)

CC(=O)NC(CS/N=N/c1nc[nH]c1C(N)=O)C(=O)O (stereo not drawn)
growth (UACC-62 melanoma): -5.07% [100 µM] (active) and 0.469% [100 µM] (active)

CC(O)c1cc2c(s1)C(=O)c1ccsc1C2=O (stereo not drawn)
growth (UACC-62 melanoma): -61.7% [100 µM] (active) and -100% [100 µM] (active)

C#CCn1c2c(c3ccccc3c1=O)C(=O)c1ccccc1-2
growth (UACC-62 melanoma): 16% [100 µM] (inactive) and -100% [100 µM] (active)

C1CCC([PH+](C2CCCCC2)C2CCCCC2[PH+](C2CCCCC2)C2CCCCC2)CC1.[Au].[CH-]1CCCCC1CC1CCCC[N-]1 (stereo not drawn)
growth (SNB-75 CNS): 19.8% (inactive)

CN1CCN(c2nc(-c3ccncc3)nc3sc4c(c23)CCCCCC4)CC1
growth (HCT-15 colon): 76.5% (inactive)
growth (SNB-75 CNS): 14.5% (inactive)
growth (PC-3 prostate): 61.9% (inactive)
growth (UACC-62 melanoma): 86.6% (inactive)
growth (LOX IMVI melanoma): 64.9% (inactive)
growth (SK-MEL-28 melanoma): 83.5% (inactive)
